Test results published in PubChem BioAssay (Tox21).
Records with an inconclusive call do not appear. The source made the active and inactive calls. Unless noted, the call rests on the fitted dose curve.

Experiments:
[1] = qHTS assay to identify small molecule antagonists of the estrogen receptor beta (ER-beta) signaling pathway - cell viability counter screen (AID 1259382; active means well fitted curve in the direction sought with a large enough effect in the repeat runs; an effect the other way counts as inactive or inconclusive;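 further: HEK293T cells carrying ER-beta-UAS-bla reporter stimulated with estradiol; series mostly up to about 92 µM; nearly all actives have a fitted effect of over 55% in size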)
Summary of the method: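 CellTiter-Glo ATP luminescence measured after the LiveBLAzer read in the same wells; ER-beta-UAS-bla HEK293T cells, 16 hr compound treatment with 1nM 17-beta-estradiol agonist at 37C, 5% CO2.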

[2] = biological target: Estrogen receptor (Homo sapiens) (UniProt P03372); assay: qHTS assay to identify small molecule agonists of the estrogen receptor alpha (ER-alpha) signaling pathway in the presence of an antagonist (AID 1259383); further: top concentration of the series differs between compounds; nearly all actives have a fitted effect of over 15% in size
Summary of the method: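 Luminescent ERE-luciferase reporter, VM7Luc4E2 cells (endogenous ER-alpha); 10.0nM ICI-182,780 final; 15-point compound titration; 22hr at 37C; ONE-Glo, 30min RT.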

[3] = qHTS assay to identify small molecule agonists or antagonists of the thyroid stimulating hormone receptor (TSHR) signaling pathway - wild type cell line counter screen (AID 1259384)
Summary of the method: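 Wild-type Hek293 cells, 800/well, 18 h at 37C, then compound with Ro20-1724 for 30 min RT. cAMP by HTRF (cAMP-d2/anti-cAMP cryptate), 1 h RT, fluorescence read. 15 concentrations, triplicates.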

[4] = biological target: Thyrotropin receptor (Homo sapiens) (UniProt P16473); assay: qHTS assay to identify small molecule antagonists of the thyroid stimulating hormone receptor (TSHR) signaling pathway (AID 1259385); further: nearly all actives have a fitted effect of over 20% in size
Summary of the method: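 TSHR-HEK293 cells (800/well) plated 18 h, then compounds with Ro20-1724 and TSH at 1.5 ng/mL final, 30 min at room temperature. cAMP quantified by HTRF (cAMP-d2/anti-cAMP-cryptate, 1 h); 15 concentrations in triplicate.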

[5] = qHTS assay to identify small molecule agonists of the estrogen receptor alpha (ER-alpha) signaling pathway in the presence of an antagonist - cell viability counter screen (AID 1259386; active means well fitted curve in the direction sought with a large enough effect in the repeat runs; an effect the other way counts as inactive or inconclusive;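 further: series mostly up to about 92 µM; cells exposed to compounds for 22 h at 37 °C before the viability read; nearly all actives have a fitted effect of over 30% in size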)
Summary of the method: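 Using estrogen-depleted VM7Luc4E2 cells, the 15-concentration compound series was applied together with 10.0nM ICI-182,780 and incubated 22hr at 37C/5% CO2. Cell viability was then scored by CellTiter-Fluor.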

[6] = biological target: Progesterone receptor (Homo sapiens) (UniProt P06401); assay: qHTS assay to identify small molecule agonists of the progesterone receptor (PR) signaling pathway (AID 1346784); further: nearly all actives have a fitted effect of over 30% in size
Summary of the method: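 Using charcoal-stripped serum (2%) to limit endogenous steroids, PR-UAS-bla HEK 293T cells received compounds for 16 hr at 37C after 6 hr plating; beta-lactamase FRET fluorescence was recorded following 2 hr substrate loading at room temperature.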

[7] = biological target: Progesterone receptor (Homo sapiens) (UniProt P06401); assay: qHTS assay to identify small molecule antagonists of the progesterone receptor (PR) signaling pathway (AID 1346795; active means well fitted inhibition curve with a large enough effect in the signal ratio in the repeat runs, not every such curve was filed as active; the % refers to the signal ratio)
Summary of the method: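 Inhibition of R5020-induced (1 nM final) beta-lactamase reporter signal in PR-UAS-bla HEK293T cells was scored by FRET fluorescence after overnight (16 hr) compound treatment.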

[8] = qHTS assay to identify small molecule antagonists of the progesterone receptor (PR) signaling pathway - cell viability counter screen (AID 1346798; active means well fitted curve in the direction sought with a large enough effect in the repeat runs; an effect the other way counts as inactive or inconclusive; further: series mostly up to about 92 µM; nearly all actives have a fitted effect of over 50% in size)
Summary of the method: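 ATP content as viability readout: CellTiter-Glo luminescence, 30 min room temperature, in PR-UAS-bla HEK293T cells after 16 hr compound/R5020 treatment at 37C and 5% CO2.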

[9] = qHTS assay to identify small molecule agonists of the progesterone receptor (PR) signaling pathway - cell viability counter screen (AID 1346799); further: nearly all actives have a fitted effect of over 45% in size
Summary of the method: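 Cytotoxicity in PR-bla HEK293T cells: 16 h compound, 37C; CellTiter-Glo added post-FRET read; luminescence after 30 min RT.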

Measured: Potency

Progesterone receptor (Homo sapiens), sequence (P06401 whole entry, looked up): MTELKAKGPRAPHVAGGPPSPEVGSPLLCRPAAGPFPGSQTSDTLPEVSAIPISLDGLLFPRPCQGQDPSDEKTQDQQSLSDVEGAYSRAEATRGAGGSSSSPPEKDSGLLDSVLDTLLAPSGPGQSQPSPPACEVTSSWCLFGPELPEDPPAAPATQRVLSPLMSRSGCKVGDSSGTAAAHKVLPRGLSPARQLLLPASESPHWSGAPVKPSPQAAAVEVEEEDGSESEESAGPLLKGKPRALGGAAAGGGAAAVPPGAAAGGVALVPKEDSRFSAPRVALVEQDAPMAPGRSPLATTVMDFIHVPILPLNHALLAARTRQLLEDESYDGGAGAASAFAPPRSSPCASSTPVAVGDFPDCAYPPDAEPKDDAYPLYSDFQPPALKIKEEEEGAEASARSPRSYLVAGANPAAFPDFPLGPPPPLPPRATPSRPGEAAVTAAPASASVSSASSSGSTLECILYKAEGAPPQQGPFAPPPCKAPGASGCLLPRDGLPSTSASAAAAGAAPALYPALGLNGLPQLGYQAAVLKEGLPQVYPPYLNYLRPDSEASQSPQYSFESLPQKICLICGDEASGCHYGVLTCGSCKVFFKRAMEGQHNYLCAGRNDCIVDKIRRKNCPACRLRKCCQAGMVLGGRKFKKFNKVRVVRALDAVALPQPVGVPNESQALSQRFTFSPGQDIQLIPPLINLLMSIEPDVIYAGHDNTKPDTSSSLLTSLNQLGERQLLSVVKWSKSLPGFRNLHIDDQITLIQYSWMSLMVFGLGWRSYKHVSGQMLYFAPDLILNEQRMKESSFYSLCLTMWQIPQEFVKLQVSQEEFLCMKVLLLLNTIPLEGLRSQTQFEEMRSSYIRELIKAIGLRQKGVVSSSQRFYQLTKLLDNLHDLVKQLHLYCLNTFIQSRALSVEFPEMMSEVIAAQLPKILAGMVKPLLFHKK
Estrogen receptor (Homo sapiens), sequence (P03372 whole entry, looked up): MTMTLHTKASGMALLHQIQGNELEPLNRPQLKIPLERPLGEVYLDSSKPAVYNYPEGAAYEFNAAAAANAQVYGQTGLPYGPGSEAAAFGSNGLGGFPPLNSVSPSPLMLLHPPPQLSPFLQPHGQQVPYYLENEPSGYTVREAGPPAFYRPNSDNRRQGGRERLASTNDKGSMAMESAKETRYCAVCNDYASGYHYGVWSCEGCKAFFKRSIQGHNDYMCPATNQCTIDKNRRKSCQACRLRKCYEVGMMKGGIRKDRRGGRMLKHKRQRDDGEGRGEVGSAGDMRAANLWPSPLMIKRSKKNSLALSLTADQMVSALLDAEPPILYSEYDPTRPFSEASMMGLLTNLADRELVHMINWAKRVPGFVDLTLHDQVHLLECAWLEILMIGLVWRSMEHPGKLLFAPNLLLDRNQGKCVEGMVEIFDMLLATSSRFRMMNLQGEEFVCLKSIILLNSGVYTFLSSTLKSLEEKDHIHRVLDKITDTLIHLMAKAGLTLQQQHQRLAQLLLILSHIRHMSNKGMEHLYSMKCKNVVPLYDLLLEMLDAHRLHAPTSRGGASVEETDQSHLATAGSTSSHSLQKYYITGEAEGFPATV
Thyrotropin receptor (Homo sapiens), sequence (P16473 whole entry, looked up): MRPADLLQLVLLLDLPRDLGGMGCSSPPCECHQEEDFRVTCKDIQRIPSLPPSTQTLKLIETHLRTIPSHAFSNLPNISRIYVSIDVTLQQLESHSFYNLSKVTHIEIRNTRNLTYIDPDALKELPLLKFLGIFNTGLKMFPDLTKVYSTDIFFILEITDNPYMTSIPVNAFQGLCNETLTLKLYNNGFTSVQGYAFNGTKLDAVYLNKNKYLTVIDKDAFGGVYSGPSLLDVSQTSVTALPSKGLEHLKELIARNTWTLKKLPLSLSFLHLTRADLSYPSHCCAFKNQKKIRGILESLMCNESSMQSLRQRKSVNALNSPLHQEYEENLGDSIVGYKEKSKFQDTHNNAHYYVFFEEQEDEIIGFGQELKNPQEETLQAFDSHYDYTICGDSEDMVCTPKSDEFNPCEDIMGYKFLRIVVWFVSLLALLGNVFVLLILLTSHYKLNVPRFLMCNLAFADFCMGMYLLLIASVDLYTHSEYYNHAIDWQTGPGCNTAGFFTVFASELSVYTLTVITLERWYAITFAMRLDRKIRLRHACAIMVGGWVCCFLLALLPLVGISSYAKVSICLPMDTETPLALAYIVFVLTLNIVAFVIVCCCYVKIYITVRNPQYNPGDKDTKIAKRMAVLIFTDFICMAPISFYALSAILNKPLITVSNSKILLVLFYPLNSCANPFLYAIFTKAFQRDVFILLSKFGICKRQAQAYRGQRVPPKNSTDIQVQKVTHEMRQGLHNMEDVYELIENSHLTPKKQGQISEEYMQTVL

C[C@H]1[C@@H](c2ccccc2)NC(=O)N1C
inactive: all assays above

CC(C)c1ccc(C=O)cc1
inactive: all assays above

O=C1OCCO1
inactive: all assays above

CO[C@@]1(NC(=O)Cc2cccs2)C(=O)N2C(C(=O)O)=C(COC(N)=O)CS[C@@H]21
inactive: all assays above

C=CCSSCCC
not listed: [5] | [9]
inactive: all other assays above

O=C[O][Al]([O]C=O)[O]C=O
not listed: [5]
inactive: all other assays above

CCC(C)C(C)=O (configuration not stated)
inactive: all assays above

CCOCCOCC
not listed: [5]
inactive: all other assays above

CN(C)CCOC(=O)C(c1ccccc1)C1(O)CCCC1 (configuration not stated)
not listed: [5]
inactive: all other assays above

CC(=O)C1C(=O)C=C(C)OC1=O (configuration not stated)
not listed: [5]
inactive: all other assays above

CCCSSCCC
not listed: [5]
inactive: all other assays above

Cc1ccc(N)cc1S(=O)(=O)O
inactive: all assays above

CC(C)CO
not listed: [6] | [7] | [8]
inactive: all other assays above
